Screening results deposited in PubChem BioAssay by National Center for Advancing Translational Sciences (NCATS).
TSHR antagonist – antagonists of human thyroid stimulating hormone receptor | TSHR-expressing cells, TSH-stimulated cAMP HTRF, 2 h; active compounds read low | AID 504810 | activity change, negative = inhibition, % at 11.5 µM | 330,000 tested, 0.2% active | P16473;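 active = activity change below a set negative limit, meaning inhibition stronger than a set level, cut at about -70% in these data; inconclusive = activity change between two set negative limits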; note: % is set by controls: 0 for no effect and ±100 for the full control effect
Target sequence (P16473 whole entry, looked up): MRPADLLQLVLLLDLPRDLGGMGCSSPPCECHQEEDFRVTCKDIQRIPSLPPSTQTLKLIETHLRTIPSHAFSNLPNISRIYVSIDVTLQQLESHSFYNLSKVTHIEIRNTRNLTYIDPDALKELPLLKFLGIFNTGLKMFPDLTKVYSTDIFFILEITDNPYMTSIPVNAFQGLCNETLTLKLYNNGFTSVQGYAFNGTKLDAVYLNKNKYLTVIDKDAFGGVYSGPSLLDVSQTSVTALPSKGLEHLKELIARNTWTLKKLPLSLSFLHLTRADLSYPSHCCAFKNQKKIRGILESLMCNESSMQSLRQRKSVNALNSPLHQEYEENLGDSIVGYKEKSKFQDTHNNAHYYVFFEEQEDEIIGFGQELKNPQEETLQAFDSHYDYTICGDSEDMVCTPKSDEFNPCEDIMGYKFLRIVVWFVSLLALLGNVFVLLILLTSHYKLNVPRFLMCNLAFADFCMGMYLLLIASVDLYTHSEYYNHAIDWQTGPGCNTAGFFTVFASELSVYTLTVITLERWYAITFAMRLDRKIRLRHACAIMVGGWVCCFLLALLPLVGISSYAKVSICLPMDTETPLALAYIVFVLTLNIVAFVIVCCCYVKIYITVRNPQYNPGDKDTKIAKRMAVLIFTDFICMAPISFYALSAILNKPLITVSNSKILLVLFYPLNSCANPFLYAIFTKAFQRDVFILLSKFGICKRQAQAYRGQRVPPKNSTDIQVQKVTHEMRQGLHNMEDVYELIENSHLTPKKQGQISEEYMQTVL
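Inhibition of cAMP made by TSHR-expressing cells under TSH stimulation (4nM final, EC80; 2 h, 37 deg C) is quantified with a one-step lysis HTRF kit, anti-cAMP cryptate versus cAMP-d2.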
PTHR1 agonist – agonists of human PTHR1 parathyroid hormone receptor; Potency, µM (highest dose often 115 µM), for inactives: at the top dose activation, usual class: activators; HEK293 GP2 PTHR1 cells, GloSensor cAMP luminescence, 1 h; 410,000 tested, 0.075% active; Q03431; note: potency is the fitted concentration of half-maximal effect; nearly all actives have a fitted effect of over 55% in size
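HEK-293-derived GP2 cells expressing PTHR1 and a GloSensor cAMP reporter, 3,000/well, plated overnight, given luciferin plus IBMX (each 0.5 mM as added) for 1 h at 37 °C, then compound for 1 h at 37 °C. Luminescence was read after 15 min at room temperature.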
RXFP1 agonist – RXFP1 (human) receptor agonism; Q9HBX9; HEK293T-RXFP1 cAMP TR-FRET, 30 min; response scale: percent of porcine relaxin response, buffer zero; Potency, µM (top dose mostly 57.5 µM), without a hit: at the top dose activation, actives largely listed as activators; 370,000 tested, 0.3% active; AID 2676; note: potency is the fitted concentration of half-maximal effect; % is set by controls: 0 for no effect and ±100 for the full control effect; nearly all actives have a fitted effect of over 60% in size
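Agonist response is measured as cAMP accumulation in an RXFP1-transfected HEK293T line under PDE4 inhibition. Values are scaled between buffer-only and 29 nM porcine relaxin, and EC50s come from standard Hill equation fits.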
GLP1R cytotox – cytotoxicity in counter-screen for GLP-1R inverse agonists | HEK293 cAMP-luciferase reporter cells, luminescence, 24 h | Potency, µM (top dose mostly 38.3 µM), without a hit: at the top dose activity change, negative = inhibition, actives largely listed as inhibitors | 410,000 tested, 0.13% active;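 note: loss of luciferase light is scored as toxicity; potency is the fitted concentration of half-maximal effect; % is set by controls: 0 for no effect and ±100 for the full control effect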
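Quantitative HTS format, 1536 wells, 200 cells/uL seeded. Compounds: 23 nL, 24 h, 37 °C. Detection: luciferase reagent, luminescence at 12 min RT; decreased signal taken as cytotoxic.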
RXFP1 antag – antagonists of human relaxin receptor RXFP1; activity change, negative = inhibition, % at 57.5 µM; HEK293-RXFP1, relaxin-stimulated cAMP HTRF, 30 min; active compounds read low; 350,000 tested, 0.59% active; Q9HBX9;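 active = activity change of -60% or lower, but not beyond a set lower limit; inconclusive = change between -60% and -40%, or beyond the set limit; inactive = change above -40%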; note: % is set by controls: 0 for no effect and ±100 for the full control effect
NPSR antag – antagonists of human neuropeptide S receptor cAMP signaling. Q6W5P4. CHO-NPSR cells, cAMP TR-FRET, antagonist mode. Potency, µM (titrated, usually from 38.3 µM), for inactives: top-dose activity change, negative = inhibition, most hits filed as inhibitors. 220,000 tested, 1% active. AID 1461; note: potency is the fitted concentration of half-maximal effect; % is set by controls: 0 for no effect and ±100 for the full control effect; nearly all actives have a fitted effect of over 50% in size
* = called active by the depositor; i = inactive; ? = inconclusive; nt = not tested or not shown; [ ] = remark or other dose. The full list was thinned out, with hits kept by preference. Unless noted, calls come from the whole dose curve; as a rule, active = well fitted curve in the direction sought with a large enough effect; inconclusive = small, poorly fitted or top-dose-only effect, or another doubt; inactive = no such curve, though single readings can be large; an effect the other way counts as inactive or inconclusive.

SMILES	TSHR antagonist	PTHR1 agonist	RXFP1 agonist	GLP1R cytotox	RXFP1 antag	NPSR antag
CC(CNC(=O)c1cc(-c2ccccc2)n[nH]1)c1ccccc1 (stereo not drawn)	nt	i	-2%	0%	-13	nt
Cc1ccc(N=C2NC(=O)/C(=C\c3ccco3)S2)cc1	4	i	-1%	-21%	-16	-18%
CCOc1ccc(NS(=O)(=O)c2ccc(NC(=S)NC(C)=O)cc2)cc1	3	i	1%	-16%	-70*	-2%
NC(=S)NN=Cc1nccc2ccccc12	nt	-2%	nt	?	-76*	nt
c1ccc(CN2CCN(C(c3ccccc3)c3ccccc3)CC2)cc1	4	i	1%	?	-104*	nt
CCOC(=O)C(CC)Sc1ccc2nnc(-c3cccnc3)n2n1 (stereo not drawn)	6	-18%	18µM*	-2%[7.66 µM]	0	10%
Oc1c(N=NC(=S)Nc2ccccc2F)c2ccccc2n1Cc1ccccc1Cl	-5	-12%	5%	6%	-9	3%
O=C(Nc1ccc(F)cc1)Nc1cc(OCC(F)(F)F)cc(OCC(F)(F)F)c1	-37	-25%	0%	?	-4	13µM*
CC1CCN(C(=O)COC(=O)c2cccs2)CC1	-9	-30%	nt	16%	-5	nt
CCN(CC)CCNC(=O)c1ccc(NS(C)(=O)=O)cc1	-6	nt	nt	nt	nt	nt
COc1cc2c(cc1NC(=O)c1cccc([N+](=O)[O-])c1)oc1ccccc12	10	-22%[57.5 µM]	-2%	-8%	-11	10µM*
O=C(Cn1cnc2c(nnn2-c2ccc(F)cc2)c1=O)NCC1CCCO1 (stereo not drawn)	50	i	?	-19%	23	8%
O=C(Nc1ccc(S(=O)(=O)N2CCOCC2)cc1)c1cc(-c2cc(Cl)ccc2O)n[nH]1	-5	-33%	1%	?	-60*	?
CCOC(=O)C1(CCOc2ccccc2)CCN(Cc2nccn2CC)CC1	-3	-9%	-1%	?	10	6%
COc1ccc(-c2nnc(NC(=O)c3ccc4c(c3)OCCO4)o2)cc1	-95*	i	-2%	-16%	-2	nt
CCCCCCCCOC(=O)CCc1c(C)[nH]c(=S)[nH]c1=O	19	i	5%	8%	-70*	-24%[46.1 µM]
Cc1ccc2cccc(NC(=O)COc3ccccc3Cl)c2n1	nt	-30%	-1%	0%	nt	nt
O=C(N/N=C/c1ccc(O)c(O)c1O)/C(=C/c1ccc([N+](=O)[O-])cc1)NC(=O)c1ccccc1	4	-18%	0%	-8%	-71*	-9%[46.1 µM]
C/C(CCc1ccc2c(c1)OCO2)=N\NC(=S)NC(C)C	9	26%	-1%	3.2µM*	nt	-49%
O=C(O)c1ccc2nc(-c3ccco3)c(-c3ccco3)nc2c1	-11	-11%	13%	368%	?	-7%
COc1ccc(-c2csc(N(CCCN(C)C)C(=O)c3ccccc3C)n2)cc1	?	i	0%	?	-62*	nt
CC1(C)CC[C@]2(CO)CC[C@]3(C)C(=CCC4[C@@]5(C)CC[C@H](O)[C@@](C)(CO)C5CC[C@]43C)[C@@H]2C1 (stereo partly drawn)	9	-2%	nt	15%	nt	nt
CCOC(=O)C1(CCOc2ccccc2)CCN(Cc2cccc(OC)c2O)CC1	-113*	-37%	-1%	-13%	-5	nt
Cc1cc(O)c2c(O)c3c(O)cccc3cc2c1	nt	nt	nt	nt	-33	nt
CCCC(=O)O[C@]1(C(=O)CC)CC[C@H]2[C@@H]3CCC4=CC(=O)CC[C@]4(C)[C@H]3[C@@H](O)C[C@@]21C	nt	nt	nt	nt	3	nt
SMILES	TSHR antagonist	PTHR1 agonist	RXFP1 agonist	GLP1R cytotox	RXFP1 antag	NPSR antag
CCOC(=O)Nc1ccc2c(c1)C(=NNC(N)=S)c1ccccc1-2	nt	-39%	nt	4µM*	?	nt
C=C(C)Cn1c(CCn2c3ccccc3c3ccccc32)n[nH]c1=S	-6	i	0%	-22%	-65*	-50%
CNC(=O)C1CCC(Cn2c(=O)c3sccc3n(CC(=O)Nc3cc(F)ccc3F)c2=O)CC1 (stereo not drawn)	nt	-3%	1%	-2%	-13	nt
CC(C(=O)NC1CCCCC1)N(Cc1ccccc1)C(=O)c1snc(C(N)=O)c1N (stereo not drawn)	-1	0%	0%	20%	0	nt
COc1cc2c(cc1OC)C1O[C@](CCCCN3C(=O)c4ccccc4C3=O)(C2)Oc2c1c(=O)oc1ccc(F)cc21	nt	nt	1%[11.5 µM]	nt	nt	nt
Cc1[nH]cnc1-c1ccc(Cl)cc1	nt	nt	nt	nt	13	nt
O=C(C#Cc1cccc([N+](=O)[O-])c1)c1ccccc1	-45	nt	1%	nt	nt	3.2µM*
COc1ccc(OCC(=O)c2c(O)c3ccccc3oc2=O)cc1	-9	18µM*	0%	-1%	-10	0%[46.1 µM]
CCOC(=O)C1=C(O)/C(=C\c2cc(C)n(-c3ccccc3F)c2C)N=C1C	10	i	-2%	-8%	-10	-22%
CC(C)NC(=O)COC(=O)c1ccc(S(=O)(=O)N2CCCC2)cc1	28	i	2%	-5%	-98*	1%
COc1cccc(NC(=O)Cn2c3ccc(OC)cc3c3nc4n(c(=O)c32)CCS4)c1	53	-10%	10µM*	3%	4	nt
O=[N+]([O-])c1ccc(Sc2cccc3cccnc23)cc1	-11	-35%	1%	1%	-5	-16%[46.1 µM]
COCCCNC(=O)c1sc2nc(C)c(C(=O)Nc3ccc(C)cc3C)c(-c3ccc(Br)cc3)c2c1N	nt	i	-3%	0%	0	nt
CN(C)S(=O)(=O)c1cccc(NC(=S)N/N=C/c2cc(Br)ccc2O)c1	0	-33%	2%	0%	-84*	-42%
S=c1[nH]cnc2scc(-c3ccccc3)c12	-6	-32%	2%	?	-73*	-22%
O=C(c1ccc2c(c1)N(Cc1ccccc1)C(=O)c1ccccc1S2)N1CCCC1	-45	-11%	-2%	-38%	-3	-20%[46.1 µM]
Cc1ccc(C(=O)Nc2ccc(-c3cn4cccnc4n3)cc2)cc1C	nt	-14%	9%	-3%	nt	nt
CC(C)(C)c1ccc(C(=O)N(Cc2ccc(F)cc2)Cc2ccco2)cc1	nt	i	1%	3%	-79*	nt
Cc1c(C(=O)/C=C/N(C)C)nnn1-c1ccc(Cl)cc1Cl	13	30%	5%	69%	-64*	0%
O=C(COc1cccc2ccccc12)Nc1ccc(Cl)cc1C(=O)O	-50	-29%	2%	-23%	-10	nt
CCOC(=O)CSc1nnc2n(-c3ccccc3)c(=O)c3c4c(sc3n12)CC(C(C)(C)C)CC4 (stereo not drawn)	nt	-2%	4%	-6%	-69*	nt
